The whole screen tested about 350,000 compounds, of which about 1,900 (0.54%) were called active. This is one part of a sample in which actives are shown more often than they occur.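 How the source made its calls: active means mean inhibition across replicates at least about 35%, with every replicate also reaching that limit (limit read from the data); inconclusive means only one of the two criteria met; inactive means neither criterion met.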
Target: Caspase-6 (Homo sapiens) (UniProt P55212)
Experiment: human caspase-6 inhibitors, primary screen, biochemical, VEID-R110 fluorescence, single point, set 2 (AID 686996);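 further: 0% = median of neutral control wells and 100% = no fluorescence left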
Details: purified caspase-6, Z-VEID-R110 cleavage fluorescence; at 12.5 µM; stronger effect = higher value

Caspase-6 (Homo sapiens), sequence (P55212 24-179 limits assumed): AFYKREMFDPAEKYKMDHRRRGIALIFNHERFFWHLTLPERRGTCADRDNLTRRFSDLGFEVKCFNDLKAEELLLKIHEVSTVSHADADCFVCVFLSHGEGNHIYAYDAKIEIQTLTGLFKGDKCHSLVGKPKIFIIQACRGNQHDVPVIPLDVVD
Caspase-6 (Homo sapiens), sequence (P55212 194-293 limits assumed): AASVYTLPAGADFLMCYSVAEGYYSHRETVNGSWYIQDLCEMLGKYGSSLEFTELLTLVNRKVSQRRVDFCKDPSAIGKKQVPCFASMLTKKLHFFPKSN

inhibition, inactive:
O=C(C[C@H]1CC[C@@H]2[C@H](COC[C@@H](O)CN2C(=O)Nc2cccc(F)c2)O1)NCc1ccccc1F 0.624%, N#CC1=C(N)Oc2n[nH]c(CSc3ccccc3)c2C12C(=O)Nc1ccccc12 (stereo unspecified) 7.38%, CCOC(=O)c1ccc(NC(=O)Cc2cccs2)cc1 0.303%, O=C(Nc1ccc2c(c1)OCCO2)c1ccoc1 0.545%, O=C(N[C@@H]1CC[C@@H](CC(=O)N2CCc3ccccc3C2)O[C@H]1CO)C1CC1 -3.42%, CCC(=O)N(C)C[C@H]1Oc2ncc(C#Cc3cccnc3)cc2C(=O)N([C@H](C)CO)C[C@H]1C 2.38%, COc1ccc2c3c([nH]c2c1)[C@@H](CO)N(S(C)(=O)=O)CC31CN(CC2CC2)C1 0.799%, C[C@@H]1CCCCO[C@H](CN(C)C(=O)Cc2ccccc2)[C@H](C)CN([C@H](C)CO)C(=O)c2cc(NS(=O)(=O)c3cn(C)cn3)ccc2O1 -3.5%, COc1ccc(NC(=O)c2sc(=O)n(Cc3ccc(S(=O)(=O)N(C)C)cc3)c2C)cc1 -0.522%, Cc1noc(C)c1NC(=O)N(C)C[C@@H]1Oc2ccc(NS(C)(=O)=O)cc2C(=O)N([C@@H](C)CO)C[C@@H]1C 3.77%, COc1ccc(OC)c(/C=C/C(=O)c2ccc3c(c2)OCO3)c1 2%, O=C(N[C@H]1CC[C@H](CCNS(=O)(=O)c2ccc(F)cc2)O[C@H]1CO)C1CCCC1 2.12%, O=C(Nc1ccccc1C(=O)Nc1ccncc1)c1ccc([N+](=O)[O-])cc1 -0.84%, O=C1C=CCCN1C(=O)/C=C/c1ccc(F)cc1 6.28%, CNC[C@@H]1OCCCC[C@@H](C)Oc2ccc(NS(C)(=O)=O)cc2C(=O)N([C@H](C)CO)C[C@@H]1C -3.75%, Cc1cc2nc3c(=O)[nH]c(=O)nc-3n(C[C@H](O)[C@H](O)[C@H](O)CO)c2cc1C -54.4%, C[C@H](CO)N1C[C@H](C)[C@H](CN(C)C(=O)C2CCC2)Oc2ncc(C#CCc3ccccc3)cc2C1=O -2.13%, C[C@H](CO)N1C[C@H](C)[C@H](CN(C)C(=O)Nc2cccc(Cl)c2Cl)OCc2ccccc2-c2ccccc2C1=O 0.728%, COc1ccccc1C#Cc1cnc2c(c1)C(=O)N([C@@H](C)CO)C[C@H](C)[C@@H](CN(C)C(=O)CC1CC1)O2 -4.85%, CC(=O)N1c2ccc(S(=O)(=O)N3CCC(C(=O)NCc4ccc(F)cc4)CC3)cc2CC1C (stereo unspecified) 22.3%, COc1ccccc1CCC(=O)OCC(=O)N1CCN(S(=O)(=O)c2ccc(C)cc2C)CC1 0.558%, CCC(=O)N1[C@H](C(=O)NC2CCC2)[C@@H](CO)[C@@H]2Cn3c(cccc3=O)[C@@H]21 0.371%, CC1(C(=O)Nc2ccc3c(c2)OCCO3)CN(S(C)(=O)=O)CC(=O)N1Cc1cccc(F)c1 (stereo unspecified) 1.36%, O=C(OCC(=O)N1CCN(c2ccccc2)CC1)c1ccc([N+](=O)[O-])s1 22%, C[C@@H]1CN([C@@H](C)CO)C(=O)c2cccc(NC(=O)Nc3ccc4c(c3)OCO4)c2O[C@H]1CN(C)C(=O)Nc1cccc2ccccc12 -2.55%, C#CCN1C(Cc2ccccc2)C(=O)O[C@H](C2CCCCC2)[C@@H]1/C=C/C1CC1 (stereo partly specified) -4.1%, CCN1[C@@H]2Cn3c(ccc(C4=CCCCC4)c3=O)[C@H]1[C@@H](C(=O)N1CCCCC1)[C@@H]2CO 1.04%, N#C[C@H]1[C@@H](c2ccc(C3=CCCCC3)cc2)[C@@H](CO)N1C(=O)Cc1ccncc1 0.643%, COCC(=O)N1CC(=O)N2[C@H](CO)[C@@H](c3ccc(C#CC4CCCC4)cc3)[C@H]2C1 -0.852%, Cc1n[nH]c(=O)nc1N/N=C/c1cccs1 0.991%, C[C@@H]1CCCCO[C@@H](CN(C)S(=O)(=O)c2ccccc2)[C@@H](C)CN([C@@H](C)CO)C(=O)c2cc(NS(=O)(=O)c3cn(C)cn3)ccc2O1 2.27%, C[C@H](CO)N1C[C@H](C)[C@H](CN(C)Cc2ccncc2)Oc2ccc(N(C)C)cc2C1=O 2.63%, CCCNC(=O)[C@@H]1[C@@H](CO)[C@@H]2Cn3c(ccc(-c4ccccc4F)c3=O)[C@H]1N2CC1CC1 0.74%, CO[C@H]1CN(C)C(=O)c2ccc(NS(=O)(=O)c3ccccc3)cc2OC[C@H](C)N(Cc2nccs2)C[C@@H]1C 0.023%, CO[C@H]1CN(C)C(=O)c2ccc(NC(=O)C3CC3)cc2OC[C@@H](C)N(Cc2ccc(F)cc2)C[C@@H]1C 3.32%

inhibition, active:
O=C(CCS(=O)(=O)c1ccc(Br)cc1)NCCc1ccc(Cl)cc1 49%, O=C(CN1CCN(S(=O)(=O)c2cc(Cl)ccc2Cl)CC1)c1ccc(O)c(O)c1 35.7%, CNC(=O)c1ccc(CN(C)C(=O)c2cc(C3CC3)nc3c2cnn3C(C)C)cc1 50.4%, COc1cc(NC(=O)COC(=O)c2ccc([N+](=O)[O-])s2)cc(OC)c1OC 87.1%, CCOc1cc(C(=O)O)ccc1OCCOc1ccccc1 35.6%, COC(=O)c1ccc(COc2ccc(/C=C/C(=O)c3ccc(OC)c(CSCC(=O)O)c3)cc2OC)cc1 41%, Cc1nnc(SCC(=O)Nc2ccc(S(=O)(=O)Nc3ccc(Cl)nn3)cc2)s1 35.3%, O=C(CCc1nc2sc3c(c2c(=O)[nH]1)CCCC3)NCC(=O)Nc1ccccc1Br 36.7%, COc1ccc(-c2cc(C(=O)NC(Cc3c[nH]c4ccccc34)C(=O)O)c(C)o2)cc1OC (stereo unspecified) 50.7%, Cc1ccc(CNC(=O)C2CCN(S(=O)(=O)c3ccc4nc5c(c(C(=O)O)c4c3)CC(C)CC5)CC2)cc1 (stereo unspecified) 62.6%, O=C(O)CCC(=O)NCc1ccc2[nH]c3c(c2c1)CCCC3 41.9%
